Source: PubChem BioAssay
The list is not random: actives were taken first. Their share in the collection is about 2.4%.
POLB inh – inhibitors of human DNA polymerase beta. Pol beta primer extension/strand displacement, fluorescence kinetic. actives 1.3% (n = 340,000). AID 485314. Potency, µM (titrated, usually from 114 µM), inactives show at the top dose activity change, negative = inhibition, actives largely listed as inhibitors; also: % is scaled to controls: 0 for no effect and ±100 for the full control effect
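Reaction started by 50 nM substrate onto compound-treated Pol beta (10 nM, 15 min preincubation, room temperature); plates read at 0 min and 10 min. Normalized concentration-effect data fitted by four-parameter Hill equation.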
Pol kappa inh – DNA polymerase kappa (human) inhibition | purified Pol kappa, fluorescent DNA synthesis assay, 10 min | Potency, µM (series often up to 107 µM), without a hit: top-dose activity, negative = inhibition, most hits filed as inhibitors | Q9UBT6 | actives 0.53% (n = 400,000); also: % is scaled to controls: 0 for no effect and ±100 for the full control effect
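Inhibition of 10 nM Pol kappa is measured by a fluorescent read-out at 0 and 10 min following addition of 50 nM substrate (final), with a 15-min room-temperature compound preincubation.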
Pol eta inh – inhibitors of human DNA polymerase eta; actives 1.2% (n = 390,000); recombinant Pol eta, fluorescent DNA replication assay; Q9Y253; Potency, µM (top dose mostly 114 µM), for the others: top-dose activity change, negative = inhibition, hits mostly inhibitors; AID 588591; also: % is scaled to controls: 0 for no effect and ±100 for the full control effect
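Pol eta at 10 nM preincubated with compounds 15 min at room temperature; reaction started with fluorescent substrate (50 nM final) and read kinetically at 0 and 10 min.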
Pol iota inh – DNA polymerase iota (human) inhibition. Q9UNA4. Pol iota fluorescent replication assay, 10 min. actives 1% (n = 390,000). Potency, µM (doses to about 115 µM), for the others: top-dose activity, negative = inhibition, actives largely listed as inhibitors. AID 588590
Target sequence (Q9UNA4 whole entry, looked up): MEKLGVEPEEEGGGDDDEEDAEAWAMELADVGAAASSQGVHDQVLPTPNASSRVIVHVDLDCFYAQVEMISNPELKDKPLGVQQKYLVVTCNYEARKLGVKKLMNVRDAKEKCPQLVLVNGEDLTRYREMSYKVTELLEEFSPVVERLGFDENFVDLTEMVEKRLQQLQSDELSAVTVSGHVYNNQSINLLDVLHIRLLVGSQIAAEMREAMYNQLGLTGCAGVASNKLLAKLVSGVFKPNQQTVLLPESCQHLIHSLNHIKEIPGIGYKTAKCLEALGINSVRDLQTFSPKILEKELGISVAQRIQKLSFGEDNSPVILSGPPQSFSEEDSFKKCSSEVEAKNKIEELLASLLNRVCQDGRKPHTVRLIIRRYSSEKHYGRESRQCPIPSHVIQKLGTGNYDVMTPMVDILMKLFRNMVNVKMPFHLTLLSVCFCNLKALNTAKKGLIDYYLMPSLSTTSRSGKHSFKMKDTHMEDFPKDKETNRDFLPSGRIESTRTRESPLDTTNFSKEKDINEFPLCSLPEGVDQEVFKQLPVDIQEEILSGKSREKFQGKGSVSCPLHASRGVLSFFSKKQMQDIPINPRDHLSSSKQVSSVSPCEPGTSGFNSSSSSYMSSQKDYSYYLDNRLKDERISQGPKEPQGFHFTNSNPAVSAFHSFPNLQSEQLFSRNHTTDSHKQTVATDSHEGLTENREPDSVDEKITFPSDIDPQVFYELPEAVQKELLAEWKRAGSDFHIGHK
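Fluorescent replication assay read twice, at 0 min and 10 min after adding 50 nM (final) substrate. Enzyme (10 nM) and compounds were first incubated 15 min at room temperature; enzyme-free buffer wells were negative controls.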
FEN1 inh – inhibitors of human flap endonuclease 1 | P39748 | Recombinant FEN1 flap cleavage, fluorescence, 15 min | Potency, µM (top dose mostly 114 µM), for inactives: top-dose activity change, negative = inhibition, hits mostly inhibitors | actives 0.35% (n = 390,000) | AID 588795; also: % is scaled to controls: 0 for no effect and ±100 for the full control effect; nearly all actives have a fitted effect of over 65% in size
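Concentration–response screening of FEN1 (10 nM): 15 min compound preincubation at room temperature, reaction started with 50 nM substrate and read at 0 and 15 min. Corrected, normalized data were fitted by a four-parameter Hill equation.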
WRN inhibitor – WRN helicase (human) inhibition; Q14191; WRN helicase unwinding, fluorescent forked duplex, kinetic; Potency, µM (top dose mostly 114 µM), for inactives: at the highest dose activity change, negative = inhibition, hits mostly inhibitors; actives 0.46% (n = 360,000); AID 651768; also: % is scaled to controls: 0 for no effect and ±100 for the full control effect; nearly all actives have a fitted effect of over 55% in size
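Fluorescence dequenching readout, ex 525 nm/em 598 nm, kinetic mode: forked duplex DNA (100 nM final) with adjacent fluorophore and quencher unwound by WRN (20 nM final) with 2 mM ATP. Compound preincubation 15 min, room temperature.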
The depositor's hits bear a star; ? = inconclusive; . = not tested or not shown; [ ] = dose if it differs, or a comment. Calls follow the shape of the dose curve; as a rule, active = well fitted curve in the direction sought with a large enough effect; inconclusive = small, poorly fitted or top-dose-only effect, or another doubt; inactive = no such curve, though single readings can be large; an effect the other way counts as inactive or inconclusive. Potency is read from the fitted curve at half-maximal effect.

SMILES | POLB inh | Pol kappa inh | Pol eta inh | Pol iota inh | FEN1 inh | WRN inhibitor
NS(=O)(=O)c1ccc(-c2ccc(C=C3C(=O)c4ccccc4C3=O)o2)cc1 | 25% | 5% | -2% | ? | 7% | -6%
Cc1ccc(C(=O)Nc2ccc3c4c(cccc24)CC3)cc1[N+](=O)[O-] | -15% | -11% | -13% | 0% | 5% | -15%
C=CCNc1nc(N)c([N+](=O)[O-])c(Nc2ccccc2OC)n1 | 11% | -16% | 3% | 12% | -16% | -6%
CCOc1ccc(C(=O)NCC(=O)Nc2ccncc2)cc1OCC | . | 6% | -9% | -11% | 1% | -2%
O=c1c2cccc3c2c(nn1CN1CCOCC1)-c1ccccc1-3 | 12% | -11% | 7% | -2% | ? | -3%
O=C(NCCN1CCOCC1)C1CCCN(S(=O)(=O)c2ccc(F)cc2)C1 (centres undefined) | 25% | 1% | -13% | 0% | 6% | 8%
S=c1[nH]nc(-c2cc(-c3ccccc3)n[nH]2)n1/N=C/c1ccc(Cl)c(Cl)c1 | 22µM* | ? | ? | ? | ? | 35µM*
O=C(O)CSc1nnc(Nc2ccccc2)n1-c1ccccc1 | -1% | 2% | -23% | 95% | -4% | -2%
CC(=O)Nc1ccc(NC(=O)CC2Sc3ccccc3NC2=O)cc1 (centres undefined) | 8% | 8% | -3% | -2% | 17% | .
CCCC1=NN2C(=N)/C(=C\c3ccc(SCc4ccco4)o3)C(=O)N=C2S1 | 13µM* | 28µM* | 3.5µM* | 20µM* | ? | 40µM*
COCc1ccc(CN2CCc3c([nH]c4ccccc34)C2C(C)(C)C)o1 (centres undefined) | 20µM* | -19% | -10% | -10% | -11% | -11%
Cc1ccc(C(=O)OCC(=O)NCCc2ccc(S(N)(=O)=O)cc2)o1 | . | -33% | ? | -13% | -4% | -26%
O=c1c(O[C@H]2O[C@@H](CO)[C@H](O)[C@@H](O)[C@@H]2O)c(-c2ccc(O)cc2)oc2cc(O)cc(O)c12 | . | -8% | ? | -1% | 4% | 12%
Cc1ccc(/C=C2\SC(=S)N(C3CCS(=O)(=O)C3)C2=O)o1 (centres undefined) | 32µM* | ? | 25µM* | ? | ? | ?
CCOC(=O)c1ccc(CC(=O)c2ccc(O)c(O)c2O)o1 | 1.1µM* | 1.6µM* | ? | 1µM* | 14µM* | ?
N#CC1=C2SCN(C3CCCCC3)CN2C(=O)CC1c1ccc(Cl)cc1 (centres undefined) | ? | -31% | ? | ? | ? | .
Cc1ccc(S(=O)(=O)N2[C@@H](c3ccc(Cl)cc3)C(C(=O)O)=CC[C@H]2c2cccc(Cl)c2)cc1 | . | -2% | -16% | 4% | -15% | 6%
C#CCn1cc(/C=N/NC(=O)COc2cccc3cccnc23)c2ccccc21 | ? | ? | ? | 22µM* | -6% | ?
CCN(c1cccc(C)c1)S(=O)(=O)c1ccc2c(c1)CCCN2C(C)=O | 8% | -17% | -14% | -1% | -23% | -14%
O=C(N/N=C/c1ccoc1)c1ccc(Br)cc1 | 40µM* | -11% | -4% | ? | -11% | -3%
COc1cccc(-c2nn(-c3ccccc3)cc2C(=O)OCC(=O)Nc2ncc(Cl)cc2Cl)c1 | -5%[57.1 µM] | -23% | 5% | -3% | 13% | -19%
Cc1ccc(S(=O)(=O)c2cn(C)c3cc(N4CCCC(C)C4)c(F)cc3c2=O)c(C)c1 (centres undefined) | -19% | -9% | -2% | -14% | -1% | .
Cc1ccc(OCC(=O)Nc2cccc(OCc3cc(=O)n4ccccc4n3)c2)cc1C | 23% | -5%[60.1 µM] | 11% | -13% | -10% | .
NC1=NC(=O)/C(=C/c2cn(CCC(=O)O)nc2-c2ccc(F)cc2)S1 | 24% | -16% | ? | 7% | -15% | -21%
COc1ccc(CC(=O)NCc2ccc(-n3cccc3)cc2)cc1OC | 2% | 2% | -12% | 142% | 9% | 12%
SMILES | POLB inh | Pol kappa inh | Pol eta inh | Pol iota inh | FEN1 inh | WRN inhibitor
CC(C)CC(=O)NCC1(N(C)C)CCCCC1 | 11% | -1% | -14% | 15% | 0% | .
C/C(CC(=O)Nc1ccc2ccccc2c1)=N\NC(=O)c1ccc(O)c(O)c1 | 3.5µM* | 79µM* | ? | ? | 1% | -9%[11.6 µM]
CCCOc1ccc(-c2nn(-c3ccccc3)cc2/C=C2\SC(N)=NC2=O)cc1 | 42% | 1% | 6% | 50% | -3% | 0%[57.1 µM]
CN(C)Cc1cc(O)c(CN(C)C)cc1O | 10µM* | 16µM* | 79µM* | 7.1µM* | ? | 2%[11.6 µM]
CC(=C1SC(=S)NC1=O)c1ccccc1 | . | -10% | 3% | 89µM* | 3% | -11%[11.6 µM]
C#CCOCCOCCOCCNc1nc(N2CCN(C(=O)[C@H](Cc3ccc(O)cc3)n3cc([C@@H](N)C(C)CC)nn3)CC2)nc(N2CCN(C(=O)[C@H](Cc3cc4ccccc4[nH]3)n3cc([C@@H](N)Cc4ccc(O)cc4)nn3)CC2)n1 (some centres undefined) | -10% | . | . | . | . | .
Cc1ccccc1-c1cc2c(nn1)-c1ccccc1C2=O | -2% | -6% | -14% | 16µM* | -5% | -9%
Cc1[nH][nH]c(=O)c1C(c1ccc(Br)cc1)c1c(C)[nH][nH]c1=O | -24% | -4% | -5% | ? | 5% | 2%
Cc1cc(C)nc(-n2nc(C)c3c2N(Cc2ccccc2F)C(=O)CC3c2ccc(Cl)cc2)n1 (centres undefined) | -12% | 2% | -15% | 8% | 6% | .
CCc1ccc(N=C2NC(=O)CC(C(=O)Nc3ccc(OC)cc3)S2)cc1 (centres undefined) | 18µM* | -17% | ? | -8% | -2% | .
Cc1cc(-c2ccccc2)nc2c(Br)c(C(=O)O)nn12 | . | 79µM* | 7.9µM* | 11µM* | ? | ?
O=C(N/N=C/c1ccc([N+](=O)[O-])o1)c1ccccc1NS(=O)(=O)c1cccs1 | ? | -25% | 56µM* | 40µM* | ? | -11%[11.6 µM]
O=C(O)c1ccc2ncsc2c1 | 8% | -14% | -20% | 4µM* | -13% | ?
Cc1cc(C(=O)COc2cccc3cccnc23)c(C)n1C | 11µM* | -12% | ? | 8% | -8% | 6%
Cc1cccc(-c2cc3nc(C)cc(NCCCN(C)C)n3n2)c1 | ? | ? | -15% | 6% | -22% | -6%
S=c1nc(C2CC2)[nH]c2ccccc12 | ? | -32% | 25µM* | ? | -4% | -23%[57.1 µM]
O=[N+]([O-])/C=C/c1cn(Cc2ccccc2)c2ccccc12 | -4% | -6% | -14% | -8% | -16% | -33%
COc1ccc(S(=O)(=O)Nc2ccc3c(c2)C(=O)N([C@H](C)CO)C[C@H](C)[C@@H](CN(C)S(=O)(=O)c2ccccc2)O3)cc1 | . | 5% | -10% | 16% | 6% | 5%
